Experimental data as given in PubChem BioAssay.
For some assays here: Potency and affinity values are given separately. The source made the active and inactive calls. Unless noted, no rule for the calls is given here.

How the values were obtained:
[1] = antimalarial activity against Dd2 strain (AID 2302;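 active = growth inhibition above 50% at the single 2 µM test dose, taken to imply half-maximal potency below 2 µM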;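 also: 0% = DMSO untreated growth and 100% = chloroquine plus artemisinin killed control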); details: P. falciparum Dd2 in RBCs, LDH growth readout, 72 h; at 2 µM; stronger effect = higher value
[2] = HepG2 cytotoxicity, primary screen, cytotoxicity control for P. falciparum antimalarial project, cell-based, ATP luminescence (AID 2303;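 active = inhibition above 50%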;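 also: 0% = DMSO wells and 100% = digitonin-killed cells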); details: HepG2 viability, 24-48 h, at 10 µM, stronger effect = higher value
[3] = target: L-lactate dehydrogenase (Plasmodium falciparum (isolate CDC / Honduras)) (UniProt Q27743); experiment: PfLDH activity inhibition – cell lysate, 3D7 strain, counter-screen for P. falciparum growth inhibition project (AID 2304);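 also: 0% = vehicle and 100% = reference inhibitor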; details: P. falciparum 3D7 crude extract, LDH APAD/NBT absorbance; at 2 µM; stronger effect = higher value
Sequence of L-lactate dehydrogenase (Plasmodium falciparum (isolate CDC / Honduras)) (Q27743 whole entry, looked up): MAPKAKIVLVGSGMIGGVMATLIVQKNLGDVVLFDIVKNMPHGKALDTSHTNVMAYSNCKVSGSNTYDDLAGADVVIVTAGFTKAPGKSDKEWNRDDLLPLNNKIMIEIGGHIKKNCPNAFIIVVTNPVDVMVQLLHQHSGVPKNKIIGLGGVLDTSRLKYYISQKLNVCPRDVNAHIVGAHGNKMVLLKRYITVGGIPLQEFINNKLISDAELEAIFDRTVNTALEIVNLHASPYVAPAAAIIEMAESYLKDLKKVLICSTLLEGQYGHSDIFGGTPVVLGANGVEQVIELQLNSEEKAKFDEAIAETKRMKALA

[4] = inhibition of 3D7 malaria parasite growth – strain 3D7 (AID 2306);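 also: 0% = DMSO wells and 100% = chloroquine plus artemisinin control wells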; details: P. falciparum 3D7 erythrocytic growth, LDH absorbance, 72 h; at 2 µM; stronger effect = higher value
[5] = target: Calcium-dependent protein kinase 1 (Plasmodium falciparum (isolate 3D7)) (UniProt P62344); experiment: PfCDPK1 kinase inhibitors, biochemical, TCAMS library (AID 1159585; cut-off not given, nearly all actives have IC50 up to about 0.98 µM;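 also: inhibitors leave more ATP so luminescence rises with inhibition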); details: recombinant PfCDPK1, Kinase-Glo ATP depletion luminescence
Sequence of Calcium-dependent protein kinase 1 (Plasmodium falciparum (isolate 3D7)) (P62344 whole entry, looked up): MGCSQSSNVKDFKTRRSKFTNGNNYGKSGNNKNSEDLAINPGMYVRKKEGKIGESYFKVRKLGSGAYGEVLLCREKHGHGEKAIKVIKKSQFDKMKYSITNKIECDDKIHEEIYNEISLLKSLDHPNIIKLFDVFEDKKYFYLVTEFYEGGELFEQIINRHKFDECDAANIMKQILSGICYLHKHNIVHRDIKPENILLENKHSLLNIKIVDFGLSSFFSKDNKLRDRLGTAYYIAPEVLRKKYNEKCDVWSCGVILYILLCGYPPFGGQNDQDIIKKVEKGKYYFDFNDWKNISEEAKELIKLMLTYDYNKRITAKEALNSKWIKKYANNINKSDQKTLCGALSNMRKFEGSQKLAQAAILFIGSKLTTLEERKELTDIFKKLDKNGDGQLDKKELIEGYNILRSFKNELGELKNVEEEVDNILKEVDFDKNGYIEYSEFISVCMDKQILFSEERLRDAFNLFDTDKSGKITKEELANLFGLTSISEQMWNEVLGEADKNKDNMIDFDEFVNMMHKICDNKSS

[6] = target: Plasmodium falciparum protein kinase 6 (PK6, PF3D7_1337100) (UniProt Q8IDW1); experiment: PfPK6 kinase inhibitors, biochemical, TCAMS library (AID 1159586); details: recombinant PfPK6, Kinase-Glo ATP depletion luminescence
Sequence of Plasmodium falciparum protein kinase 6 (PK6, PF3D7_1337100) (Q8IDW1 1-305): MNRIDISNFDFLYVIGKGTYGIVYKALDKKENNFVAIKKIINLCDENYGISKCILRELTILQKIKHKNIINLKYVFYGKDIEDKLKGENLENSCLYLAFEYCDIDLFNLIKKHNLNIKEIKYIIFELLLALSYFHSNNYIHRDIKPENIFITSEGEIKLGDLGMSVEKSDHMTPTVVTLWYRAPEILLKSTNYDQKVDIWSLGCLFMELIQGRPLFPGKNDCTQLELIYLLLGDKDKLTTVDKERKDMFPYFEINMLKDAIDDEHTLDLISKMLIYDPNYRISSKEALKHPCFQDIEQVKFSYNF

[7] = target: Protein kinase 7 (PK7), Plasmodium falciparum 3D7 (PF3D7_0213400) (UniProt Q7YTF7); experiment: inhibition of Plasmodium PK7 catalytic activity – biochemical, TCAMS antimalarial set, Kinase-Glo luminescence (AID 1159587); details: recombinant PfPK7, Kinase-Glo ATP depletion luminescence
Sequence of Protein kinase 7 (PK7), Plasmodium falciparum 3D7 (PF3D7_0213400) (Q7YTF7 1-343): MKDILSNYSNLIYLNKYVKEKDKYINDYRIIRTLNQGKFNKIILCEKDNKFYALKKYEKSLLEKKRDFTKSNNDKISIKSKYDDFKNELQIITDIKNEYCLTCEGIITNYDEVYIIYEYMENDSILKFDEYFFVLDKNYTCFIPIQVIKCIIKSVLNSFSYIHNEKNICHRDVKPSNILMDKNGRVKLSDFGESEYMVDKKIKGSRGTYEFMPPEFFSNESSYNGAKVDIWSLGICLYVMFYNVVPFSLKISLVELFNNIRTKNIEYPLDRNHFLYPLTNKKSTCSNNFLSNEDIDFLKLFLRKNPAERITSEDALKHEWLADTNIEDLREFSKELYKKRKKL

[8] = target: Calcium-dependent protein kinase 4 (Plasmodium falciparum (isolate 3D7)) (UniProt Q8IBS5); experiment: PfCDPK4 kinase inhibitors, biochemical, TCAMS library (AID 1159588; cut-off not given, nearly all actives have IC50 up to about 0.91 µM); details: recombinant PfCDPK4, Kinase-Glo ATP depletion luminescence
Sequence of Calcium-dependent protein kinase 4 (Plasmodium falciparum (isolate 3D7)) (Q8IBS5 whole entry, looked up): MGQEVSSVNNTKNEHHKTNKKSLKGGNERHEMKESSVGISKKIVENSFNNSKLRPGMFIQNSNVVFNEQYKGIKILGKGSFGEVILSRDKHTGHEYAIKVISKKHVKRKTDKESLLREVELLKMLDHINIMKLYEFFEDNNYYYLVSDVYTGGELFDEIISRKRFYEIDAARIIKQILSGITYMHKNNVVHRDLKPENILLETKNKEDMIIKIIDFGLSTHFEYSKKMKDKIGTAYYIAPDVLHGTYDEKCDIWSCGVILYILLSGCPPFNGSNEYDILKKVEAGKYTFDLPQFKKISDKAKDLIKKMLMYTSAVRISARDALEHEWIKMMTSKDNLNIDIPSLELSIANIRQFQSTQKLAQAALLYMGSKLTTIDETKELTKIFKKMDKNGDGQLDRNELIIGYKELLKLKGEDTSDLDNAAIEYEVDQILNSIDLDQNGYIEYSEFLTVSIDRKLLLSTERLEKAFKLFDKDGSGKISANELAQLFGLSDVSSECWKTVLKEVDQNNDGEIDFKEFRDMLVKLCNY

Cc1ccccc1C1CCN(c2ncc(C(=O)NC3CC3)cc2Cl)CC1
active: growth inhibition [1] 96% | growth inhibition [4] 96%
inactive: inhibition [2] 22% | inhibition [3] -1% | outcome [5] | outcome [6] | outcome [7] | outcome [8]

CCc1c(CCNCCCCCCNCCc2ccc(Br)cc2)ccc(OC)c1OC
inactive: growth inhibition [1] 14% | inhibition [3] 0% | outcome [5] | outcome [6] | outcome [7] | outcome [8]
active: inhibition [2] 100% | growth inhibition [4] 99%

c1ccc(-c2nc(NCCCn3ccnc3)cc(-c3ccncc3)n2)cc1
inactive: inhibition [2] 42% | inhibition [3] -8% | outcome [5] | outcome [6] | outcome [7] | outcome [8]
active: growth inhibition [1] 100% | growth inhibition [4] 103%

CC(C)CNCc1cccc(-c2cccc(CN(CCCN3CCN(C)CC3)C(=O)CCC3CCCC3)c2)c1
active: growth inhibition [1] 96% | growth inhibition [4] 100%
inactive: inhibition [2] 45% | inhibition [3] -7% | outcome [5] | outcome [6] | outcome [7] | outcome [8]

COc1ccc(/C=C/c2ccc(-c3c(C)[nH]c(C)c(Cl)c3=O)cc2)cc1OC
inactive: inhibition [2] 12% | inhibition [3] -8% | outcome [5] | outcome [6] | outcome [7] | outcome [8]
active: growth inhibition [1] 96% | growth inhibition [4] 97%

COc1ccc(CNCCCCCCCNCc2ccc(Cl)c(Cl)c2)cc1Cl
active: growth inhibition [4] 90%
inactive: growth inhibition [1] 18% | inhibition [2] 27% | inhibition [3] 4% | outcome [5] | outcome [6] | outcome [7] | outcome [8]

O=C(NCCCN1CCN(c2cccc(Cl)c2)CC1)c1ccc(-c2nc3cc(Cl)c(Cl)cc3[nH]2)c(F)c1
active: growth inhibition [1] 72% | growth inhibition [4] 101%
inactive: inhibition [2] 3% | inhibition [3] 2% | outcome [5] | outcome [6] | outcome [7] | outcome [8]

O=C1CC(C(=O)O)CC(=O)N1
active: growth inhibition [1] 88% | growth inhibition [4] 94%
inactive: inhibition [2] -3% | inhibition [3] 6% | outcome [5] | outcome [6] | outcome [7] | outcome [8]

Cc1c(-c2ccc3c(c2)C(NCCCN2CCCCC2)CC3)cnc(N)c1C (stereo not given)
active: growth inhibition [4] 97%
inactive: growth inhibition [1] 3% | inhibition [2] 4% | inhibition [3] -3% | outcome [5] | outcome [6] | outcome [7] | outcome [8]

CC1(C)CN(CCC2CCC(NC(=O)/C=C/c3ccccc3F)CC2)Cc2ccc(C#N)cc21 (stereo not given)
active: growth inhibition [1] 82% | growth inhibition [4] 89%
inactive: inhibition [2] -1% | inhibition [3] -3% | outcome [5] | outcome [6] | outcome [7] | outcome [8]

Nc1c2c(nc3cc(NC(=O)c4ccc([N+](=O)[O-])cc4)ccc13)CCCC2
inactive: inhibition [2] 11% | inhibition [3] -2% | outcome [5] | outcome [6] | outcome [7] | outcome [8]
active: growth inhibition [1] 58% | growth inhibition [4] 100%

O=C(Nc1ccc(F)c(F)c1)c1ccc(CN2CCCN(Cc3cccc(F)c3)CC2)cc1
inactive: growth inhibition [1] 12% | inhibition [3] -6% | outcome [5] | outcome [6] | outcome [7] | outcome [8]
active: inhibition [2] 51% | growth inhibition [4] 83%

CCN(CCN(C)C)Cc1ccc(-c2ccc(NS(=O)(=O)c3cccc4cccnc34)cc2)cc1
inactive: inhibition [2] 16% | inhibition [3] 1% | outcome [5] | outcome [6] | outcome [7] | outcome [8]
active: growth inhibition [1] 57% | growth inhibition [4] 91%

c1ccc2ncc(CNCCCCCCCCNCc3cnc4ccccc4c3)cc2c1
inactive: growth inhibition [1] 4% | inhibition [2] 8% | inhibition [3] -3% | outcome [5] | outcome [6] | outcome [7] | outcome [8]
active: growth inhibition [4] 88%

CC[C@H](C)CNC(=O)c1cncc(-c2ccc(CNCCOc3ccccc3)cc2)c1
active: growth inhibition [4] 90%
inactive: growth inhibition [1] 0% | inhibition [2] 7% | inhibition [3] 3% | outcome [5] | outcome [6] | outcome [7] | outcome [8]

OCC1CCN(Cc2ccc(-c3cccc(-c4nc5ccc(F)cc5[nH]4)c3)cc2)CC1
active: growth inhibition [4] 100%
inactive: growth inhibition [1] 25% | inhibition [2] 14% | inhibition [3] -3% | outcome [5] | outcome [6] | outcome [7] | outcome [8]

c1cncc(Oc2ccc(Nc3ccnc4cc(-c5cccc(CN6CCOCC6)c5)ccc34)cc2)c1
inactive: inhibition [2] 14% | inhibition [3] 5% | outcome [5] | outcome [6] | outcome [7] | outcome [8]
active: growth inhibition [1] 100% | growth inhibition [4] 101%

CC(C)n1cc(CN2CCCC(C(=O)Nc3cccc(-c4cc5ccccc5[nH]4)c3)C2)cn1 (stereo not given)
active: growth inhibition [1] 65% | growth inhibition [4] 96%
inactive: inhibition [2] 34% | inhibition [3] -3% | outcome [5] | outcome [6] | outcome [7] | outcome [8]

COc1cccc(C2(c3cccc(OC)c3)N=C(N)N(CCCc3ccccc3)C2=O)c1
active: growth inhibition [1] 93% | growth inhibition [4] 98%
inactive: inhibition [2] 3% | inhibition [3] 4% | outcome [5] | outcome [6] | outcome [7] | outcome [8]

COc1ccc(-c2ccc(CNC3Cc4ccccc4C3)cc2)cc1S(=O)(=O)NCCN1CCCC1
inactive: inhibition [2] 30% | inhibition [3] 3% | outcome [5] | outcome [6] | outcome [7] | outcome [8]
active: growth inhibition [1] 99% | growth inhibition [4] 100%

CC12CN3CC(C)(CN(C1)C3c1cc(Br)ccc1O)C2O (stereo not given)
active: growth inhibition [4] 98%
inactive: growth inhibition [1] 2% | inhibition [2] 5% | inhibition [3] -3% | outcome [5] | outcome [6] | outcome [7] | outcome [8]

COc1ccc(N2CCN(CCCCNC(=O)c3ccc(NC(=O)c4cc(C(F)(F)F)cc(C(F)(F)F)c4)cc3)CC2)c(OC)c1
active: growth inhibition [1] 99% | growth inhibition [4] 100%
inactive: inhibition [2] 30% | inhibition [3] 2% | outcome [5] | outcome [6] | outcome [7] | outcome [8]

Cc1cc(C2CCN(CCCCNC(=O)c3ccc(-c4ccc(C(F)(F)F)cc4)cc3)CC2)c(C)cc1OCCOC1CCCCO1 (stereo not given)
active: growth inhibition [4] 95%
inactive: growth inhibition [1] 5% | inhibition [2] 30% | inhibition [3] -7% | outcome [5] | outcome [6] | outcome [7] | outcome [8]

COc1cccc2cc(C(=O)N[C@@H](CC(C)C)C(=O)N[C@H](/C=N/NC(=O)c3ccccc3)Cc3cnc[nH]3)oc12
inactive: inhibition [2] 3% | inhibition [3] -6% | outcome [5] | outcome [6] | outcome [7] | outcome [8]
active: growth inhibition [1] 90% | growth inhibition [4] 99%

O=C(NC1CC1)c1cnc(N2CCN(Cc3ccc(Cl)cc3)CC2)c(Cl)c1
active: growth inhibition [1] 91% | growth inhibition [4] 93%
inactive: inhibition [2] 39% | inhibition [3] 0% | outcome [5] | outcome [6] | outcome [7] | outcome [8]

Cc1cccc2[nH]c(-c3ccc(-c4cccc(NC(=O)Nc5ccsc5)c4)s3)nc12
active: growth inhibition [4] 100%
inactive: growth inhibition [1] 29% | inhibition [2] 30% | inhibition [3] -3% | outcome [5] | outcome [6] | outcome [7] | outcome [8]

C[C@H](Nc1c(Nc2ccc3[nH]ccc3c2)c(=O)c1=O)C1CCCCC1
inactive: growth inhibition [1] 11% | inhibition [2] 7% | inhibition [3] 6% | outcome [5] | outcome [6] | outcome [7] | outcome [8]
active: growth inhibition [4] 96%

Cc1nc2nc(N)nc(N)c2c(C)c1Cc1ccc(Cl)cc1
active: inhibition [2] 62% | growth inhibition [4] 94%
inactive: growth inhibition [1] 22% | inhibition [3] 0% | outcome [5] | outcome [6] | outcome [7] | outcome [8]

Cc1cnc(-c2ccc(NC(=O)N3CCc4cc5nccc(N6CCN7CCC[C@H]7C6)c5cc43)c3ccccc23)o1
active: growth inhibition [4] 100%
inactive: growth inhibition [1] 45% | inhibition [2] 12% | inhibition [3] -1% | outcome [5] | outcome [6] | outcome [7] | outcome [8]

FC(F)(F)c1ccc2nccc(NCc3ccccc3)c2c1
inactive: inhibition [2] 18% | inhibition [3] -9% | outcome [5] | outcome [6] | outcome [7] | outcome [8]
active: growth inhibition [1] 56% | growth inhibition [4] 93%

Cc1cccc2[nH]c(-c3ccc(-c4ccc(CN5CCCC5CN)cc4)cc3)nc12 (stereo not given)
inactive: inhibition [2] 28% | inhibition [3] 1% | outcome [5] | outcome [6] | outcome [7] | outcome [8]
active: growth inhibition [1] 65% | growth inhibition [4] 99%

O=C(Nc1cccc(CN2CCN(Cc3ccc(O)cc3)CC2)c1)c1cc2ccccc2o1
active: growth inhibition [4] 81%
inactive: growth inhibition [1] 12% | inhibition [2] 8% | inhibition [3] -3% | outcome [5] | outcome [6] | outcome [7] | outcome [8]

Cc1noc(C)c1-c1cccc(CNCc2cccc(-c3cccc(-c4nc5ccc(C(F)(F)F)cc5[nH]4)c3)c2)c1
inactive: inhibition [2] 18% | inhibition [3] 5% | outcome [5] | outcome [6] | outcome [7] | outcome [8]
active: growth inhibition [1] 95% | growth inhibition [4] 101%

O=C(NC1CCCCC1)N(Cc1ccc(-c2cccc(CNC3CCCC3)c2)cc1)C1CCN(Cc2ccccc2)CC1
active: growth inhibition [1] 59% | inhibition [2] 52% | growth inhibition [4] 95%
inactive: inhibition [3] 3% | outcome [5] | outcome [6] | outcome [7] | outcome [8]

Cc1ccc(/C=C/C(=O)NCCCCCN2CCN(C(=O)Nc3ccc(Cl)c(C(F)(F)F)c3)CC2)cc1
inactive: growth inhibition [1] -3% | inhibition [2] 10% | inhibition [3] -2% | outcome [5] | outcome [6] | outcome [7] | outcome [8]
active: growth inhibition [4] 93%

N#Cc1ccc(NC(=NC2CCCc3ccccc32)Nc2ccc(-c3ccccc3)cc2)c(O)c1 (stereo not given)
inactive: inhibition [2] 0% | inhibition [3] 3% | outcome [5] | outcome [6] | outcome [7] | outcome [8]
active: growth inhibition [1] 98% | growth inhibition [4] 99%

O=C(NCC1COc2ccccc2O1)c1cnc2c(c1)nc(-c1cnc(-c3ccccc3)[nH]1)n2CCSCc1c(F)cccc1Cl (stereo not given)
active: growth inhibition [4] 95%
inactive: growth inhibition [1] 10% | inhibition [2] 6% | inhibition [3] 4% | outcome [5] | outcome [6] | outcome [7] | outcome [8]

Cc1cccc2[nH]c(-c3ccc(-c4cccc(CNCCN5CCNCC5)c4)cc3)nc12
active: growth inhibition [4] 85%
inactive: growth inhibition [1] 2% | inhibition [2] 9% | inhibition [3] 1% | outcome [5] | outcome [6] | outcome [7] | outcome [8]

O=C(Nc1ccsc1)Nc1cccc(-c2cccc(-c3nc4ccccc4[nH]3)c2)c1
active: growth inhibition [1] 55% | inhibition [2] 61% | growth inhibition [4] 101%
inactive: inhibition [3] -7% | outcome [5] | outcome [6] | outcome [7] | outcome [8]

Cc1cc(-c2nc3ccc(CN4CCN(C)CC4)cc3[nH]2)nn1Cc1cc(Cl)ccc1OCc1ccccc1
active: growth inhibition [1] 52% | growth inhibition [4] 100%
inactive: inhibition [2] 3% | inhibition [3] 1% | outcome [5] | outcome [6] | outcome [7] | outcome [8]
